# Screening results: PubChem BioAssay, National Center for Advancing Translational Sciences (NCATS)
# Only some compounds are listed: those with a hit (about 7.3% of all), similar ones and a draw of the others.
# FLuc counter – qHTS profiling assay for firefly luciferase inhibitor/activator using purifed enzyme and Km concentrations of substrates (counterscreen for miR-21 project); Luciferin 4-monooxygenase (Photinus pyralis), P08659; purified FLuc, Km substrates, luminescence inhibition; Potency, µM (series often up to 57.5 µM), for the others: at the top dose activity change, negative = inhibition, most hits filed as inhibitors; hit rate 6.9% among 360,000;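 also: plate controls were vehicle for no effect and reference inhibitor for full effect; nearly all actives have a fitted effect of over 55% in size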
# Target sequence (P08659 whole entry, looked up): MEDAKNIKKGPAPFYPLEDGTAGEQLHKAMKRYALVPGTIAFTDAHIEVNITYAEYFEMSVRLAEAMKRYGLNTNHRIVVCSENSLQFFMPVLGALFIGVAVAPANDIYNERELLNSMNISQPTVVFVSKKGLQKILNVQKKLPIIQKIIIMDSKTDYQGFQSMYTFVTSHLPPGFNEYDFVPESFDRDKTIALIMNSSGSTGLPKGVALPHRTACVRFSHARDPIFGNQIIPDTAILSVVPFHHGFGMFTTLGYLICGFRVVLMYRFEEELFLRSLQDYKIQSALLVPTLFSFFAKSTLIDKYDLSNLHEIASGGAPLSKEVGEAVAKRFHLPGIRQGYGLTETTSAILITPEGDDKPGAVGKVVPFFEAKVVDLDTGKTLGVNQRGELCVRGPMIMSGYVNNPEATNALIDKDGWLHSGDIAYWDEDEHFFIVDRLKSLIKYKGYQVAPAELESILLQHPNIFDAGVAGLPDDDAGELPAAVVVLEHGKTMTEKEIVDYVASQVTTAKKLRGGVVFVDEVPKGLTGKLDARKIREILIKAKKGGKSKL
#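 Biochemical qHTS of compounds, final roughly 60 µM downward over six points, against 10 nM purified firefly luciferase using Km concentrations of substrates (10 uM D-luciferin, 10 uM ATP) in Tris acetate pH 7.5 buffer; luminescence output.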
# NPC1 promoter act – qHTS Assay for NPC1 Promoter Activators. Potency, µM (titrated, usually from 9.22 µM), inactives show at the top dose activation, hits mostly activators. AID 485313, 2010. hit rate 2.4% among 320,000. Huh7 NPC1 promoter luciferase reporter, 24 h; also: % of control where 0% means no effect; nearly all actives have a fitted effect of over 60% in size
#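 Huh7 reporter cells (NPC1 promoter driving luciferase) are dosed with compound for 24 h at 37 °C, 5% CO2; luciferase detection reagent is then added and luminescence measured after 10 min at ambient temperature.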
# Rab9 prom act – qHTS Assay for Rab9 Promoter Activators | Huh7 Rab9 promoter-luciferase reporter, luminescence, 24 h | Potency, µM (titrated, usually from 9.22 µM), without a hit: at the top dose activation, negative = inhibition, actives largely listed as activators | hit rate 2.8% among 320,000; also: % of control where 0% means no effect; nearly all actives have a fitted effect of over 60% in size
#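 Measured in stably transfected Huh7 cells bearing a Rab9 promoter–luciferase construct: 24 h compound treatment at 37 °C, followed by luminescence detection.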
# uPA surface inh – qHTS for Inhibitors of Cell Surface uPA Generation; cell surface uPA generation assay, qHTS; Potency, µM (series often up to 38.3 µM), for inactives: top-dose activity change, negative = inhibition, usual class: inhibitors; hit rate 0.31% among 330,000; active = well fitted inhibition curve with a large enough effect; inconclusive = small, poorly fitted or top-dose-only effect; inactive = no such curve, though single readings can be large or run the other way; tested in mouse RAW 264.7 cells; also: % is scaled to controls: 0 for no effect and ±100 for the full control effect; nearly all actives have a fitted effect of over 55% in size
# ELG1 genotox – qHTS screen for small molecules that induce genotoxicity in human embryonic kidney (HEK293T) cells expressing luciferase-tagged ELG1. HEK293T ELG1-luciferase reporter, luminescence, 16 h. hit rate 1.3% among 330,000. Potency, µM (highest dose often 46 µM), for inactives: at the top dose activity change, positive = activation, actives largely listed as activators. AID 504466, 2011; also: % of control where 0% means no effect; nearly all actives have a fitted effect of over 60% in size
#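 HEK293T cells expressing luciferase-tagged ELG1 were treated with compound or DMSO for 16 hr at 37°C. Luciferase activity was then read after 30 min with ONE-Glo at room temperature; rising signal flags genetic stress.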
# SMN2 splice up – qHTS Assay for Enhancers of SMN2 Splice Variant Expression. HEK293 SMN2-luciferase splicing reporter, luminescence, 30-36 h. Potency, µM (highest dose often 46.1 µM), for inactives: at the top dose activity change, positive = activation, actives largely listed as activators. hit rate 2.8% among 210,000. AID 1458, 2008; also: % of control where 0% means no effect; nearly all actives have a fitted effect of over 55% in size
#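 HEK293 cells carry an SMN2 […]–luciferase reporter in which exon 7 inclusion puts luciferase in frame. Cells were plated 10-12 h before compound addition, then incubated 30-36 h at 37C. ONE-Glo luminescence was read; sodium butyrate at 4.5 mM final served as control.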
# The depositor's hits bear a star; u = inconclusive; x = not tested or not shown; [ ] = remark or other dose. Unless noted, calls follow the shape of the dose curve; as a rule, active = well fitted curve in the direction sought with a large enough effect; inconclusive = small, poorly fitted or top-dose-only effect, or another doubt; inactive = no such curve, though single readings can be large; an effect the other way counts as inactive or inconclusive. Potency is read from the fitted curve at half-maximal effect.
SMILES,FLuc counter,NPC1 promoter act,Rab9 prom act,uPA surface inh,ELG1 genotox,SMN2 splice up
Cc1c(C(=O)OC2CCC(C)CC2)[nH]c2c1C(=O)CC(c1ccc(N(C)C)cc1)C2 (stereo not drawn),-1.6%,x,x,x,x,-7.3%
CCCCn1c(SCC(=O)Nc2cc(C(F)(F)F)ccc2Cl)nnc1C(CC)N(C)C (stereo not drawn),1.9%,-1.1%,-3.0%,33.9%,-5.8%,-15.0%
COc1cc2c(cc1OC)C(c1ccc(-c3ccc(Cl)cc3Cl)o1)=NCC2,15.1µM*,-7.8%,-4.0%,-1.4%,-13.5%,-19.9%
C/C(=N\NC(=O)c1nn(C)c(C)c1Br)c1cccc(NC(=O)c2ccc(F)cc2)c1,1.9µM*,27.9%,u,-5.0%,8.5%,u
COCC(=O)Nc1c(C(=O)Nc2ccc3c(c2)OCCO3)oc2ccccc12,x,1.41µM*,1.12µM*,-3.0%,3.0%,7.94µM*
CC(C)(C)n1ncc2c(=O)n(CC(=O)c3ccc(Cl)cc3)cnc21,7.57µM*,2.82µM*,3.16µM*,0.5%,17.6%,17.8µM*
O=C1OC(c2cccs2)=N/C1=C\c1ccc(-c2ccccc2Cl)o1,-1.3%,-0.9%,-6.3%,x,-1.9%,-6.1%
CC(=O)OCC(=O)[C@]12OC(C)(C)O[C@@H]1C[C@H]1[C@H]3CC=C4C[C@@H](O)CC[C@]4(C)[C@H]3CC[C@]12C,x,x,x,x,x,-1.4%[9.22 µM]
CCCN(CCC)CC(O)Cn1cc(/C=C/C(=O)c2ccc(OCC)cc2)c2ccccc21 (stereo not drawn),-18.0%,x,x,x,x,-40.3%
CC(=O)c1cccc(N=Cc2c(O)c3ccccc3oc2=O)c1,1.69µM*,-5.3%,-1.1%,-17.0%,2.0%,x
COc1ccc(-n2nc(C(=O)NCC(=O)N3CCN(c4ccccc4F)CC3)c3ccccc3c2=O)cc1,0.338µM*,u,u,-7.2%,7.3%,x
COc1ccccc1CN1CC2(CCN(C(=O)c3ccncc3)CC2)C1,x,x,x,x,x,-12.6%
C/C(=N\NC(=O)c1ccccc1[N+](=O)[O-])c1ccc(Br)s1,1.5%,-1.9%,-3.4%,-1.6%,2.9%,-0.5%
Cc1cc(C)cc(NC(=O)CCc2c(C)nn(-c3ccc(N4CCCCC4)nn3)c2C)c1,4.78µM*,u,u,u,9.9%[9.26 µM],x
O=C(O)c1ccc(NC(=O)C2CC=CCC2C(=O)O)cc1 (stereo not drawn),2.1%,-2.3%,-1.5%,1.5%,1.5%,6.7%
Cc1cc2occ(CC(=O)OCC(=O)Nc3sc4c(c3C#N)CCC(C)C4)c2cc1C (stereo not drawn),u,4.3%,-2.0%,2.1%,2.6%,1.5%
COC(=O)c1cc(=O)n(Cc2cccs2)c(=Nc2ccccc2)s1,0.2%,-4.8%,-2.7%,u,5.1%,x
COc1cccc(CSc2nc3ccncc3n2CC(=O)Nc2ccc(OC)c(OC)c2OC)c1,15.1µM*,x,x,x,x,u
O=[N+]([O-])c1cc(/C=N\Nc2nccs2)ccc1O,16.9µM*,5.4%,1.4%,x,-4.7%,u
COc1cc(/C=N/NC(=O)c2cc(-c3ccccc3)sc2N)cc(OC)c1OC,4.78µM*,5.9%,0.1%,-18.3%,-7.8%,x
CCn1c(/C=N/c2nc3ccccc3n2C)nc2ccccc21,-17.4%,-2.0%,1.6%,-0.4%,-2.4%,-6.3%
Cc1ccc(S(=O)(=O)N(C)c2ccc(C(=O)NCCc3ccccc3)cc2)cc1,u,28.9%,u,6.3%,15.4%,x
COc1ccc(-c2cn3cc(C)ccc3n2)cc1Br,0.477µM*,0.891µM*,1.26µM*,-19.8%,u,2.24µM*
Cc1cccc(S(=O)(=O)c2cn(C)c3cc(N4CCN(c5ccc(F)cc5)CC4)c(F)cc3c2=O)c1,-4.5%,x,x,x,x,x
CCOC(=O)c1ccccc1NC(=O)Cn1c(=O)n(CCC(=O)NCc2ccccc2OC)c(=O)c2ccccc21,-0.2%,x,x,x,x,12.4%
CCNC(=O)c1ccc(CSc2ccc(Cl)cc2)cc1,-15.7%,3.3%,-1.9%,4.0%,-3.1%,-17.9%
Fc1ccc(N2CCN(C3=Nc4cccc5cccc3c45)CC2)cc1,15.1µM*,24.0%,14.5%,1.6%,2.3%,-0.1%
COc1ccc(/C=C(/C#N)c2nc(-c3cc4ccccc4oc3=O)cs2)cc1,-0.3%,x,x,x,x,4.4%
